Assay results from PubChem BioAssay (NCI).
Compounds without any hit were thinned out: in the full panel of roughly 79,000, 15% have a hit. Calls of active or inactive are those of the source. No stated cut-off is given here; in the data, active means growth inhibition above about 70%; inactive means the rest.

assay: NCI Yeast Anticancer Drug Screen. Data for the mec2-1 strain (AID 157); conditions: S. cerevisiae mec2-1 strain, at 50.0 µM, hits give high values
In short: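 Yeast mec2-1 mutant treated with compound. Readout: growth inhibition vs vehicle controls.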

Row | Compound | growth inhibition
1 | C=C(Br)CN(CC(=C)Br)C(C)=O | -11.1% (inactive)
2 | CCN(C(C)=O)c1ccc2c(c1)Cc1ccccc1-2 | 95.2% (active)
3 | NN(c1ccccc1)c1cccc2ccccc12 | 3.7% (inactive)
4 | C#CCN1CCN(C(=S)N/N=C(\C)c2ccccn2)CC1 | 99.7% (active)
5 | CC(C)OC(=O)C1C=CCc2c(O)ccc(O)c21 (stereo not drawn) | 11.8% (inactive)
6 | CC(=O)C1C(=O)C=C(C)OC1=O (stereo not drawn) | 29.1% (inactive)
7 | CCOC(=O)c1[nH]n(-c2ccccc2)c(=O)c1/C=N/C(=S)N=Nc1c(O)[nH]c2ccccc12 | -23.4% (inactive)
8 | N#Cc1c(Cl)nnc(-c2ccccc2)c1-c1ccccc1 | 92.2% (active)
9 | CC(=O)Oc1c(O)c2ccccc2c2ccccc12 | 99.2% (active)
10 | Cc1cccnc1NC(=S)Nc1ccccc1Cl | 91.3% (active)
11 | CCOC(=O)/C(=C\c1cccc(OC)c1)C(C)=O | 91.7% (active)
12 | c1ccc(C(c2ccccc2)c2ccc3ccccc3n2)cc1 | 40.8% (inactive)
13 | O=c1cc(CSc2ccc(Cl)cc2)occ1O | 13.4% (inactive)
14 | COc1cc(NCCCCCNC2CCCCC2)c2ncccc2c1 | 46.5% (inactive)
15 | CC(=O)OCc1ccc([N+](=O)[O-])o1 | 98.3% (active)
16 | O=C(O)Cc1cccc2cc3c(ccc4ccccc43)cc12 | 91% (active)
17 | Cc1cccc(N2C(=O)c3ccccc3C2(c2ccccc2)N2CCCCC2)c1 (stereo not drawn) | 28% (inactive)
18 | O=C(/C=C/c1ccccc1)CCN1CCOCC1 | 85.3% (active)
19 | C=CCCCCCCCCC(=O)CCCCCCCCC=C | 9.2% (inactive)
20 | Cc1ccc(O)c(C(C)c2ccccc2)c1 (stereo not drawn) | 99.6% (active)
21 | COC(=O)c1nc(N)nc(C(=O)OC)c1C(=O)c1ccccc1 | -13.3% (inactive)
22 | Cc1ccc(S(=O)(=O)Oc2ccc(C(C)(C)C)cc2Cl)cc1 | 2% (inactive)
23 | CCCCCCCCCCCCCCC[N+]1(CC)CCCCC1 | 90.8% (active)
24 | CC12CCC(=O)C=C1C=CC1C2CCC2(C)C1CCC21CCC(=O)O1 (stereo not drawn) | 80.2% (active)
25 | CC(C)N(C(=O)C12C3C4C1C1C2C3C41I)C(C)C (stereo not drawn) | 67.4% (inactive)

assay: NCI Yeast Anticancer Drug Screen. Data for the sgs1 mgt1 strain (AID 161);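 further: 0% = growth of cultures given vehicle only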; conditions: S. cerevisiae sgs1 mgt1 strain, at 5.0 µM (retest, dose inferred, filed as 0.5), hits give high values
In short: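 Inhibition of yeast growth, normalised to vehicle-treated controls, is reported for a strain bearing genetic alterations in DNA damage repair.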

Row | Compound | growth inhibition
26 | CCOP(=O)(OCC)/C(C#N)=C/c1ccc(Oc2ccccc2)cc1 | -11% (inactive)
27 | CC(=O)Nc1ccc(S(=O)(=O)/N=C2\C=CC(=O)c3ccccc32)cc1 | 1% (inactive)
28 | CCCC#CCCOC(=O)c1cc([N+](=O)[O-])cc([N+](=O)[O-])c1 | 12% (inactive)
29 | COc1cccc2c1OC(c1ccc(Cl)cc1)C([N+](=O)[O-])=C2 (stereo not drawn) | 93% (active)
30 | c1ccc(-n2c3ccccc3c3ccccc32)cc1 | 1% (inactive)
31 | CCOC(=O)C(NC(C)=O)[CH](c1ccccc1)[Sn]([c]1ccccc1)([c]1ccccc1)[c]1ccccc1 (stereo not drawn) | -10% (inactive)
32 | C/C(CCn1[nH]c(=O)ccc1=O)=N\Nc1ccc([N+](=O)[O-])cc1[N+](=O)[O-] | 27% (inactive)
33 | N#CC(O)C(Br)(Br)Br (stereo not drawn) | -4% (inactive)
34 | COc1ccc(N)c([N+](=O)[O-])c1 | -2% (inactive)
35 | CC(C)O[C@H]1N(C2CC(N=[N+]=[N-])C(CO)O2)C(=O)NC(=O)[C@]1(C)Br (stereo partly drawn) | 0% (inactive)
36 | COc1ccc(C(=O)C2C(=O)C(=O)OC2C2OC(=O)C(=O)C2C(=O)c2ccc(OC)cc2)cc1 (stereo not drawn) | 0% (inactive)
37 | O=[N+]([O-])c1c(Cl)c(Cl)c(O)c(Cl)c1Cl | 75% (active)
38 | Cc1ccc(C)c(NC(=O)CCC(=O)CC(=O)c2ccncc2)c1 | 8% (inactive)
39 | CC(C)CCCC(C)C1CCC2C3CC=C4CC(OC(=O)Nc5ccc(S(=O)(=O)c6ccc(F)cc6)cc5)CCC4(C)C3CCC12C (stereo not drawn) | 0% (inactive)
40 | COc1ccc(/C=C(/NC(=O)c2ccccc2)C(=O)Nc2ccccc2)cc1OC | -6% (inactive)
41 | C=C(Br)CN(CC(=C)Br)C(C)=O | 25% (inactive)
42 | CCN(C(C)=O)c1ccc2c(c1)Cc1ccccc1-2 | 5% (inactive)
43 | NN(c1ccccc1)c1cccc2ccccc12 | 1% (inactive)
44 | C#CCN1CCN(C(=S)N/N=C(\C)c2ccccn2)CC1 | 20% (inactive)
45 | CC(C)OC(=O)C1C=CCc2c(O)ccc(O)c21 (stereo not drawn) | 12% (inactive)
46 | CC(=O)C1C(=O)C=C(C)OC1=O (stereo not drawn) | 1% (inactive)
47 | CCOC(=O)c1[nH]n(-c2ccccc2)c(=O)c1/C=N/C(=S)N=Nc1c(O)[nH]c2ccccc12 | -7% (inactive)
48 | N#Cc1c(Cl)nnc(-c2ccccc2)c1-c1ccccc1 | -8% (inactive)
